dFosB act-1: activators of mouse delta FosB homodimer | P13346 | hit rate 0.99% among 340,000 | activation, % at 25 µM | purified delta FosB, TAMRA-CDK5 oligo fluorescence polarization; percent of positive-control signal above neutral wells;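 active = mean activation above about 17%, with every replicate also reaching it, limit read from the data, passing the limit was not always enough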
Target sequence (P13346 whole entry, looked up): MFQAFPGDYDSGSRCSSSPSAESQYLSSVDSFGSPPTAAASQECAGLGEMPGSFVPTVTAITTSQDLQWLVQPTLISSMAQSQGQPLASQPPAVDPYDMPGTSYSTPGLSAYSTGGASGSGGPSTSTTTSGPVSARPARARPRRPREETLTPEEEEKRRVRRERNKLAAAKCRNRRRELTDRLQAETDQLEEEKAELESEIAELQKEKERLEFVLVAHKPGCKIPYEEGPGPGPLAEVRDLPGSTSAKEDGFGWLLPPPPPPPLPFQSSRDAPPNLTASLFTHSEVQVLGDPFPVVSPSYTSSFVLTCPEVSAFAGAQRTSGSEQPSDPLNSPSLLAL
Efa HMGR inh: inhibitors of class II HMG-CoA reductase from Enterococcus faecalis; purified E. faecalis HMGR, NADPH absorbance 340 nm kinetic; AID 1066; hit rate 0.41% among 190,000; inhibition, % at 10 µM;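 active = inhibition above a set limit, the median over all tested compounds plus 3 SD, cut at about 9.5% in these data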;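 note: enzyme runs in reverse so mevalonate oxidation gives rising NADPH absorbance; 0% = complete reaction with DMSO and 100% = background rate lacking mevalonate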
p47phox inh: p47phox (human) inhibition; AID 1274; inhibition, % at 24.7 µM; hit rate 0.53% among 220,000; p47phox/p22phox peptide binding, fluorescence polarization, 2 h; P14598;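 active = inhibition above about 30%, limit read from the data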;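 note: 0% = p47phox with labelled peptide and 100% = labelled peptide alone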
14-3-3 Bad PPI: disrupts binding of bovine 14-3-3 zeta to phospho-Bad peptide; inhibition, % at 21.7 µM; TR-FRET 14-3-3zeta/Dy647-pBad peptide displacement, 1 h; hit rate 0.71% among 220,000; AID 781;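 active = inhibition above about 70%, limit read from the data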;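 note: 0% = full 14-3-3 plus peptide FRET controls and 100% = background without 14-3-3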
Target sequence (P63103 whole entry, looked up): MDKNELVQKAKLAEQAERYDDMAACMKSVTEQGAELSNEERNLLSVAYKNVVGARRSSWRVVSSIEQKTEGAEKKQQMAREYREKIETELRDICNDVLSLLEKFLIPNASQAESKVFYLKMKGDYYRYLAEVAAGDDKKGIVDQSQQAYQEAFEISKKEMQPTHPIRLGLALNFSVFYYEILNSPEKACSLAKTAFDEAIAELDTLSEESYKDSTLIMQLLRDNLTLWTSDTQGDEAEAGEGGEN
dFosB act-2: activators of mouse delta FosB homodimer DNA binding; shares compounds with dFosB act-1; purified delta FosB, TAMRA-CDK5 oligo fluorescence polarization; normalised: neutral wells 0, positive control 100; activation, % at 24.9 µM; 2,400 tested, under 10 active; AID 588690;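 active = highest replicate activation at or above 34% and every replicate reaching that threshold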;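 note: higher polarization means more probe DNA bound by delta FosB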
Numbers without * were called inactive; x = no result given. The list is not random: actives were taken first. Their share in the collection is about 1.9%.

SMILES | dFosB act-1 | Efa HMGR inh | p47phox inh | 14-3-3 Bad PPI | dFosB act-2
CC(=O)c1c(C)[nH]c(C(=O)N2CC(C)CC(C)C2)c1C (stereo not drawn) | -6.3 | x | x | x | x
CCN(CC)CCN(C(=O)c1ccc(S(=O)(=O)N2CCCCC2)cc1)c1nc2cc3c(cc2s1)OCO3 | 31.5* | 2.9 | -6.5 | 5.8 | -1.1
CC(=O)C[C@@H](O)CC(=O)[C@H]1OC(=O)CC/C=C\Cc2ccccc21 | -5.4 | x | x | x | x
Cc1cccc(OCC(=O)NNC(=O)Nc2cccc(Cl)c2)c1C | 17.9* | 0.4 | -13.8 | 6.3 | 6.9
O=C(N/N=C/C(Cl)=C\c1ccccc1)c1cnccn1 | -13.9 | -3.5 | -7.2 | -12.2 | x
COc1ccc(NC(=O)Cn2nnc(C(=O)Nc3ccc(F)c(Cl)c3)c2N)cc1 | 32.4* | x | x | x | 3.8
Cc1ccc(OCC(=O)Nc2ccc(-n3cnnn3)cc2)c(C)c1 | 2.7 | x | x | x | x
CCCS(=O)(=O)c1nc(S(=O)(=O)c2ccc(C)cc2)c(NCCN2CCOCC2)s1 | -8.1 | 3.3 | -1.8 | -1.8 | x
O=C(CN1C(=O)N/C(=C\c2ccccc2OCc2ccc(C(=O)O)cc2)C1=O)Nc1ccc(F)cc1 | -9.9 | x | x | x | x
CN(C)CCN(C(=O)c1ccc(S(=O)(=O)N(C)c2ccccc2)cc1)c1nc2ccc(Cl)cc2s1 | 28.1* | x | x | x | 0.9
Cc1cc2c(cc1C)C(c1cc(Br)ccc1F)CC(=O)N2 (stereo not drawn) | 21.7* | -3.6 | -1.3 | 10.8 | 2.5
Cc1ccc(Cn2c(=O)n(-c3ccccc3)c(=O)c3ccc(C(=O)NCc4ccco4)cc32)cc1 | 26.3* | 6.0 | -5.3 | 0.3 | 7.4
CSc1ccccc1NC(=O)Cn1nnc(-c2ccc(S(C)(=O)=O)cc2)n1 | 29.9* | -5.0 | 3.8 | 9.9 | 5.5
CCOC(=O)Nc1ccc2c(c1)N(C(=O)CN)c1ccccc1CC2 | 29.6* | x | x | x | -0.9
Cc1ccc(NC(=O)Cn2c(=O)n(CCCC(=O)NCc3ccco3)c(=O)c3ccccc32)cc1 | 32.3* | -1.6 | -6.0 | 2.2 | -2.7
CCOC(=O)c1c(C)[nH]c(C(=O)OCC(=O)Nc2ccccc2)c1C | 27.0* | x | x | x | -0.9
S=c1[nH]nc(-c2ccncc2)n1Cc1ccccc1 | 4.8 | -6.6 | 1.5 | -6.0 | x
CCOP(=O)(OCC)C(NC(=O)c1ccc(OC)c(OC)c1)c1ccccc1 (stereo not drawn) | -3.7 | -2.6 | 2.5 | -15.9 | x
Cc1cc(C)c2oc(C(=O)Nc3ccc(S(=O)(=O)N4CCC(C)CC4)cc3)cc(=O)c2c1 | 23.4* | -4.4 | -11.3 | 25.7 | 1.1
O=C(CCCl)Nc1nnc(SCC(=O)NC2CCCC2)s1 | 19.6* | x | x | x | 0.3
O=[N+]([O-])c1ccccc1S(=O)(=O)N1CCN(S(=O)(=O)c2ccc3c(c2)OCCO3)CC1 | -10.8 | x | x | x | x
O=C(CCCCC(=O)Nc1ccccc1)Nc1ccccc1 | 0.7 | x | x | x | x
Cc1cc2cc(C)c3nnc(SCC(=O)Nc4ccc(S(=O)(=O)N5CCCCC5)cc4)n3c2cc1C | 21.8* | -7.9 | 29.5 | 16.1 | 2.0
Cc1cc(CN(C)Cc2ccc(OCC(O)CN(C)Cc3ccccc3)cc2)on1 (stereo not drawn) | -6.7 | -0.1 | x | 6.4 | x
CCOC(=O)C1=C(C)N(C)C(=O)NC1c1c(C)nn(-c2ccc(C)cc2)c1Cl (stereo not drawn) | -7.4 | -4.0 | 1.8 | 28.4 | x
SMILES | dFosB act-1 | Efa HMGR inh | p47phox inh | 14-3-3 Bad PPI | dFosB act-2
CCN(CC)c1ccc(C(=S)NCc2ccccc2)cc1 | 0.4 | -6.8 | -5.4 | -11.9 | x
CCOC(=O)c1ccccc1OC(=O)NNc1ccccc1 | 6.6 | x | x | x | x
O=C(OCc1csc(-c2ccccc2)n1)c1ccccc1O | -2.3 | 1.2 | -1.1 | -2.9 | x
Cc1cccc(Cn2c(=O)n(-c3ccc(CC(=O)NCc4ccco4)cc3)c(=O)c3sccc32)c1 | 48.5* | -0.8 | 6.7 | 2.1 | -1.8
Cc1ccc(C(=O)c2oc3ccccc3c2NC(=O)c2cc(-c3cc(C)ccc3O)n[nH]2)cc1 | 1.4 | x | -6.5 | 0.3 | x
COCCn1c(SCC(=O)c2c(N)n(C3CC3)c(=O)[nH]c2=O)nnc1-c1ccc(Cl)cc1 | 20.6* | x | x | x | 0.7
CCC(C)NC(=O)Cn1c(=O)n(-c2ccccc2)c(=O)c2ccc(C(=O)NCc3ccco3)cc21 (stereo not drawn) | 5.5 | -9.1 | -9.1 | -2.8 | x
O=C(Cn1c(=O)oc2ccccc21)Nc1ccc(S(=O)(=O)N2CCCCC2)cc1 | 59.8* | -12.8 | -7.9 | 1.8 | 4.6
CC(OC(=O)Cc1ccc(Cl)cc1)C(=O)NC1CCCCC1C (stereo not drawn) | -0.8 | x | x | x | x
Cc1cc(NC(=O)CSc2nc(CCC3CCCC3)nc3ccccc23)no1 | 47.4* | 0.7 | -19.1 | 10.4 | -4.5
O=c1cc(CO)oc(CN2CCN(c3ccccc3)CC2)c1O | -1.7 | -4.1 | -19.1 | 35.6 | x
C=CCOc1c(Br)cc(CNn2c(C)n[nH]c2=S)cc1OC | -5.7 | x | x | x | x
Cc1c(C#N)c(O)[nH]c(=O)c1N=Nc1ccc(Br)cc1C(=O)O | -4.1 | x | x | x | x
O=C(Cc1cccc2ccccc12)NNC(=O)Nc1cccc(Cl)c1 | 31.2* | -1.4 | -12.4 | 7.8 | 0.7
CCCCNC(=O)N(C)c1nc2ccccc2s1 | -7.0 | 1.8 | 13.5 | 6.3 | x
NC(=O)CSc1nc2ccccc2c(=O)n1-c1ccccc1 | 0.5 | x | x | x | x
CCOc1cc2c(cc1O)C(=NOC)CC1C2CCC2(C)C(O)CCC12 (stereo not drawn) | -17.2 | x | x | x | x
CCOC(=O)c1c(C)n(CC(O)CN(C)C)c2cc(Br)c(OC)cc12 (stereo not drawn) | 31.2* | 5.0 | -1.8 | -3.4 | 1.9
Cc1ccc(NC(=O)CCC(=O)N/N=C/c2ccccc2O)cc1 | 6.3 | x | x | x | x
COc1ccc(/C=N/NC(=O)c2[nH]nc3c2CCc2ccccc2-3)cc1OC | 88.1* | -1.1 | -1.1 | 11.5 | 3.0
O=C(CSc1nc(-c2ccccc2)cc(C(F)(F)F)n1)NCc1cccs1 | 26.8* | -5.6 | 1.9 | -1.8 | 0.7
Cc1ccc(NC(=O)Cn2cc(C(=O)C3CC3)c3ccccc32)c(C)c1 | -6.5 | x | x | x | x
COc1ccc(CNC(=O)CSc2nnc3c(n2)[nH]c2ccc(F)cc23)cc1 | -1.9 | x | x | x | x
c1ccc(-c2cc(-c3ccc(N4CCOCC4)cc3)nc3ccccc23)cc1 | -5.3 | 3.1 | -14.4 | 3.2 | x
COc1ccc2oc(=O)c(-c3cn4ccc(C)cc4n3)cc2c1 | 26.2* | 3.0 | 9.2 | 58.0 | 4.5
SMILES | dFosB act-1 | Efa HMGR inh | p47phox inh | 14-3-3 Bad PPI | dFosB act-2
COc1cccc(Cn2cnc3c(NS(=O)(=O)c4ccc(Cl)cc4)c(C)c(C)cc32)c1 | 17.1* | -4.9 | 8.0 | 21.9 | 1.3
CCN1CCN(c2nc(Nc3cccc(C)c3)nc(N)c2[N+](=O)[O-])CC1 | 8.6 | -1.4 | -1.7 | 1.3 | x
Cc1ccc2cc3cc(C(=O)NCc4ccc5c(c4)OCO5)oc3nc2c1 | 56.1* | -3.0 | 27.7 | 46.3 | 2.6
O=C(N/N=C/c1ccco1)c1cc(-c2ccc(Cl)cc2)n[nH]1 | 24.6* | x | 2.6 | 6.0 | 3.1
COCCSc1nnc(NC(=O)c2ccc(OC)c([N+](=O)[O-])c2)s1 | 26.3* | -3.4 | 8.6 | -1.5 | -6.0
Cc1c(NC(=O)Cc2ccccc2)cccc1C(=O)NN1C(=O)c2ccccc2C1=O | 23.1* | -2.1 | -6.1 | -0.9 | 8.7
CCOc1ccc(C(=O)C2CCN(CC(=O)Nc3nccs3)CC2)cc1 | -7.9 | x | x | x | x
CN1CCN(c2ccc(S(=O)(=O)N3CCCCC3)cc2NC(=O)/C=C/c2ccc(OC(F)F)cc2)CC1 | -19.3 | x | x | x | x
Nc1nc(Nc2cccc(F)c2)nc(N2CCOCC2)c1[N+](=O)[O-] | 4.9 | x | -11.5 | -3.3 | x

Source: PubChem (several laboratories)
